Experimental findings from PubChem BioAssay AID1851 (National Center for Advancing Translational Sciences (NCATS), 2009) are described below.

As usually defined, the AC50 is the midpoint of the concentration-response curve, whichever way the signal moves.

SMILES strings stand for the structures. Hit rate of the full screen: of about 16,000 compounds, about 5,800 (36%) were called active. Not shown: some 23% with an inconclusive outcome. Some of the results follow. Unmarked numbers belong to inactive results. Calls come from the whole dose curve; as a rule, active = well fitted curve in the direction sought with a large enough effect; inconclusive = small, poorly fitted or top-dose-only effect, or effect the other way; inactive = no such curve, though single readings can be large or run the other way.
% is set by controls: 0 for no effect and ±100 for the full control effect.

The target in this assay is Cytochrome P450 2C19 (Homo sapiens) (UniProt P33261). As to the kind of experiment: Cytochrome panel assay with activity outcomes. To be noted: recombinant CYP, pro-luciferin dealkylation, luminescence, p450-cyp2c19; series mostly up to 57.1 µM; activity, negative = inhibition: at the top concentration.
Chain of Cytochrome P450 2C19 (Homo sapiens) (P33261 whole entry, looked up): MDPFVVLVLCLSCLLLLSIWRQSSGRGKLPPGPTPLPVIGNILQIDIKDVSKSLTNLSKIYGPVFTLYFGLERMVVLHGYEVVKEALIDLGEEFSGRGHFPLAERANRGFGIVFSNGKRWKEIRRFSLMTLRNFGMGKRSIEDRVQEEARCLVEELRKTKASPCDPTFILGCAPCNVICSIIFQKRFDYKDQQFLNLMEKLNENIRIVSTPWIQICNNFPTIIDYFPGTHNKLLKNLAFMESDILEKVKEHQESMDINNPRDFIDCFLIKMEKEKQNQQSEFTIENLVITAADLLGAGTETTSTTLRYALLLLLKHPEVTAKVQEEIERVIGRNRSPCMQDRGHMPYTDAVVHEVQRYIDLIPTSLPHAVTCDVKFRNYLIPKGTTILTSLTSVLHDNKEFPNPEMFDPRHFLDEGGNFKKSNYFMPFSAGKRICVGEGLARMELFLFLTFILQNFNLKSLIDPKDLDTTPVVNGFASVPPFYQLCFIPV
Turning to `NC(=S)NCCC[C@@H](N)C(=O)O`, the “activity, negative = inhibition” value is -37.7%.

As for `CC(CO)(CO)Nc1ncnc2ccccc12`, the activity, negative = inhibition was 1.8% [at 11.4 µM].

As for `CCO[P@]1(=O)OC[C@@H]2O[C@H](n3cnc4c(N)ncnc43)[C@H](O)[C@@H]2O1`, the activity, negative = inhibition is 14% [at 11.4 µM].

Consider `CCN(CC)CCN1C(=O)C(=O)/C(=C(/O)c2ccc(OC)cc2)C1c1cccs1` (centres undefined), for which the AC50 was 14100 nM (active).

Take `Cc1ccccc1N1CCN(S(=O)(=O)C[C@@]23CC[C@H](C[C@H]2NC(=O)[C@@H](N)CCS(C)(=O)=O)C3(C)C)CC1`: the “activity, negative = inhibition” value was -31.2%.

Turning to `CC(C)NCC[C@@H](O)c1cc2ccccc2o1`, the activity, negative = inhibition is 31.3% [at 11.4 µM].

`CCc1ccccc1NC(=O)c1ccc(-n2c(C)ccc2C)cc1`: the AC50 is 15800 nM (active).

As for `O=c1cc(CSc2nnc(-c3cccnc3)n2-c2ccccc2F)nc2sccn12`, the “activity, negative = inhibition” value is 11.8%.

`COc1ccccc1CNc1cc(-c2ccccc2OC)ncn1`: the AC50 was 1580 nM (active).

For `CCOc1ccc(/C(O)=C2/C(=O)C(=O)N(CCCn3ccnc3)C2c2cccs2)cc1Cl` (centres undefined), the concentration at half-maximal activity (AC50) was 14100 nM (active).

Take `O=C(NCCCN1CCc2ccccc2C1)C1CCN(S(=O)(=O)N2CCCC2)CC1`: the “activity, negative = inhibition” value is -24.9%.

Consider `Cc1ccc(N=C/C(C(=O)C(F)(F)F)=C(\O)c2cccs2)cc1`, for which the AC50 was 3160 nM (active).

As for `C#CCCCO/N=C1/C[C@@H](O)[C@@H](O)[C@@H]2[C@@H]3C(=O)N([C@@H](C)c4ccccc4)C(=O)[C@H]3CC[C@H]12`, the activity, negative = inhibition was -27.2% [at 11.4 µM].

With `CCCn1nnnc1NC(=O)COc1ccc(Cl)cc1C`, the AC50 was 7940 nM (active).

As to `Cc1cccc(CNc2ncnc3ccc(-c4cccc(C#N)c4)cc23)c1`, the “activity, negative = inhibition” value is -42.8%.

Regarding `O=C(CSc1nnc(SCc2cccc3ccccc23)s1)c1ccc2c(c1)OCO2`, the AC50 is 2510 nM (active).

Regarding `CCCNC(=O)OC[C@@H]1O[C@H](CCO/N=C\[C@@H](C)[C@H](OCc2ccccc2)C(C)C)C=C[C@@H]1Oc1ccc(OC)cc1`, the AC50 is 3160 nM (active).

For the compound `Cn1c(C(=O)O)c(CC(=O)NCc2cccnc2)c2ccccc21`, the “activity, negative = inhibition” value was 4.63%.

With `O=c1nc(N2CCOCC2)ccn1-c1nc(-c2ccccc2)oc1-c1ccccc1`, the “activity, negative = inhibition” value was -22.4%.

`Cc1c(C)c2c(c(C)c1O)CC[C@@](C)(C(=O)O)O2`: the “activity, negative = inhibition” value was 9.1% [at 25.6 µM].

On to `C[C@@](N)(C(=O)O)c1ccc(P(=O)(O)O)cc1`, for which the “activity, negative = inhibition” value was 13.2%.

Take `O=C(O)CONC(=O)c1cc(OCC(F)(F)F)ccc1OCC(F)(F)F`: the “activity, negative = inhibition” value is 14.7%.

On to `COC(=O)C/C=C\[C@@H](C)[C@@H](/C=N\O[C@@H](C)CN1CCCCc2nc(C)c(C)cc21)NS(=O)(=O)c1ccc(C)cc1`, for which the “activity, negative = inhibition” value is -9.76% [at 11.4 µM].

As to `S=C1SCN(Cc2ccccn2)CN1Cc1ccco1`, the AC50 is 2240 nM (active).

With `Cc1cccc(OCCSCc2nc3ccccc3[nH]2)c1`, the AC50 was 2240 nM (active).

As for `CC1CCCN(CCCNC(=O)C2CC(=O)N(c3ccc(F)c(Cl)c3)C2)C1` (centres undefined), the AC50 is 31600 nM (active).

In the case of `CC(=O)OC[C@@H]1O[C@@H](O/N=C2/C[C@@H](O)[C@@H](O)[C@@H]3[C@@H]4C(=O)N(c5cccc(Oc6ccccc6)c5)C(=O)[C@H]4CC[C@@H]23)[C@H](OC(C)=O)[C@H](OC(C)=O)[C@@H]1OC(C)=O`, the activity, negative = inhibition is -22% [at 11.4 µM].

Consider `Cc1ccc(/C(O)=C2/C(=O)C(=O)N(CCCn3ccnc3)C2c2ccccn2)cc1` (centres undefined), for which the half-maximal activity concentration (AC50) was 2820 nM (active).

`O=C(NCCCN1CCN(Cc2ccccc2)CC1)C1CCN(S(=O)(=O)N2CCCC2)CC1`: the “activity, negative = inhibition” value is -10.4%.

Regarding `Cn1cc(C(=O)OCC2CCN(CCNS(C)(=O)=O)CC2)c2ccccc21`, the “activity, negative = inhibition” value is -2.19%.

For `CCOC(=O)c1sc(=S)n(-c2cccc(C(F)(F)F)c2)c1SC`, the half-maximal activity concentration (AC50) was 1260 nM (active).

As to `COCCn1c(=O)c(-c2cccs2)nc2cnc(N3CCN(C)CC3)nc21`, the “activity, negative = inhibition” value was 3.09%.

In the case of `Nc1nc(N)c(CCCCc2ccccc2)c(N)n1`, the activity, negative = inhibition was -22.9% [at 11.4 µM].

In the case of `COc1cc(Br)cc2cc(C(=O)NCC3CCCO3)c(=O)oc12` (centres undefined), the AC50 is 398 nM (active).

Take `Cc1cc(C)cc(-n2nnnc2-c2cn(C)nc2C(F)(F)F)c1`: the AC50 was 2510 nM (active).

As to `N#Cc1cc2[nH]c(=O)c(=O)[nH]c2cc1[N+](=O)[O-]`, the “activity, negative = inhibition” value is -9.46%.

Consider `O=C(Nc1ccc(Cl)cc1)OCCn1nnnc1C(c1ccccc1Cl)N1CCOCC1` (centres undefined), for which the AC50 is 3980 nM (active).

As for `O=c1c2ccccc2sc2c(CO)ccc(NCCN3CCCCC3)c12`, the activity, negative = inhibition was -24.6% [at 11.4 µM].

Consider `Cc1cc(Cl)ccc1OCC(=O)NCc1ccncc1`, for which the AC50 was 1260 nM (active).

As to `Cc1ccc(N(CCC#N)C(=O)CSc2ccc3c(c2)OCCO3)cc1`, the concentration at half-maximal activity (AC50) is 2000 nM (active).

Consider `O=C(CC1(O)CCCCC1)OC1CCCC1`, for which the AC50 was 1580 nM (active).

In the case of `O=C(c1cc(C(F)(F)F)cc(C(F)(F)F)c1)N1CCC2(CCN(Cc3nccs3)CC2)CC1`, the “activity, negative = inhibition” value is -44.9%.

For `CC12CCC(C(=O)Nc3cccc4ccccc34)(C1Br)C2(C)C` (centres undefined), the AC50 is 8910 nM (active).

For `FC(F)(F)c1ccccc1-c1cncnc1Nc1ccccc1`, the AC50 is 7940 nM (active).
